The source made the active and inactive calls. Rule for the calls: active = hit-call score of the fitted dose curve at least 0.9, where 1 is the maximum; inactive = score below 0.9.
Assay: Tanguay_ZF_120hpf_BRN: Oregon State University Tanguay Lab 120 Hour Post-fertilization zebrafish Assay for Brain Region Malformation (AID 2284402)
Procedure: Tanguay_ZF_120hpf is a whole embryo, multiplexed endpoint assay using zebrafish larvae exposed for 120 hours post fertilization on a 96-well plate.Tanguay_ZF_120hpf_BRN is one of one assay component(s) measured or calculated from the Tanguay_ZF_120hpf assay. It is designed to make measurements of zebrafish development as detected with brightfield microscopy of developing zebrafish embryos.Data from the assay component Tanguay_ZF_120hpf_BRN was analyzed into 1 assay endpoints. This assay endpoint, Tanguay_ZF_120hpf_BRN, was analyzed in the positive analysis fitting direction relative to DMSO as the negative control and baseline of activity. Using a type of morphology reporter, gain-of-signal activity can be used to understand changes in developmentals as they relate to the whole embryo. To generalize the intended target to other relatable targets, this assay endpoint is annotated to the zebrafish development intended target family, where the subfamily is brain morphogenesis.
Zebrafish husbandry: Tropical 5D wild-type adult zebrafish were housed in at an approximate density of 1000 per 100 gallon tank at the Sinnhuber Aquatic Research Laboratory, Oregon State University, Corvallis, OR. Each tank was kept at standard laboratory conditions of 28C on a 14-h light/10-h dark photoperiod in fish water consisting of reverse osmosis water supplemented with a commercially available salt (Instant Ocean). Spawning funnels were placed into the tanks the night prior, and embryos were collected and staged. To increase bioavailability, the chorion was enzymatically removed using pronase (63.6mg/ml, >/= 3.5U/mg, Sigma-Aldrich: P5147) at 4 hours post fertilization (hpf) using a custom automated dechorionator.Chemical exposures: Six hpf dechorionated embryos were placed 1 embryo per well in a 96-well plate prefilled with 90 ul of EM using automated embryo placement systems (AEPS). Ten microliters of each row of dilution plate 2 was added to 2 exposure plates. The final DMSO concentration used was 0.64% (vol/vol). Thirty-two embryos were also exposed to 5uM trimethyltin chloride (positive control). Plates were sealed to prevent evaporation and foil covered to reduce light exposure and kept in a 28C incubator. Embryos were statically exposed until 120 hpf. At 24 hpf, embryos were assessed for photomotor response using a custom photomotor response analysis tool (PRAT) and for developmental toxicity endpoints (MO24: mortality at 24 hpf, DP: developmental progression, SM: spontaneous movement, and NC: notochord distortion). At 120 hpf, locomotor activity was measured using Viewpoint Zebralab and assessed for 13 endpoints. Zebrafish acquisition and analysis program (ZAAP), a custom program designed to inventory, acquire, and manage zebrafish data, was used to collect developmental endpoints as either present or absent (i.e., binary responses were recorded). If mortality occurred for an embryo (at either 24 or 120 hpf), the non-mortality endpoints were not measured.
In the case of `O=C(F)C1(F)C(F)(F)C(F)(F)C(F)(F)C(F)(F)C1(F)F`, the outcome is reported as “inactive”. In the case of `C[Si](Cl)(Cl)CCC(F)(F)C(F)(F)C(F)(F)C(F)(F)C(F)(F)C(F)(F)F`, the outcome is reported as “inactive”. With `CN(C(=O)C(F)(F)C(F)(F)C(F)(F)F)[Si](C)(C)C` the outcome was “inactive”. With `OCC(F)(F)C(F)(F)C(F)(F)C(F)(F)C(F)(F)C(F)(F)CO` the outcome was “inactive”. In the case of `NC(O)(C(F)(F)F)C(F)(F)F`, the outcome is reported as “inactive”. For `O=C(O)C(F)(F)C(F)(F)C(F)(F)OC(F)(F)F`, the outcome was “inactive”. In the case of `O=C(O)CCC(F)(F)C(F)(F)C(F)(F)C(F)(F)C(F)(F)C(F)(F)C(F)(F)F`, the outcome is reported as “inactive”. For `C=CC(=O)OCC(F)(F)C(F)(F)C(F)(F)COC(=O)C=C`, the AC50 was 4.29 µM (active). With `O=S(=O)(Cl)C(F)(F)C(F)(F)C(F)(F)C(F)(F)C(F)(F)C(F)(F)C(F)(F)C(F)(F)F` the outcome was “inactive”. With `NS(=O)(=O)C(F)(F)C(F)(F)C(F)(F)C(F)(F)C(F)(F)C(F)(F)F` the outcome was “inactive”. With `O=C(O)C(F)(F)C(F)(F)C(F)(F)C(=O)O` the outcome was “inactive”. With `C=CC(=O)OCCC(F)(F)C(F)(F)C(F)(F)C(F)(F)F` the outcome was “inactive”. With `FC(F)(F)C(F)(F)C(F)(F)CC1CO1` (configuration not stated) the outcome was “inactive”. For `NC(=O)C(F)(F)C(F)(F)C(F)(F)F`, the outcome was “inactive”. In the case of `NC(=O)C(F)(F)C(F)(F)C(F)(F)C(F)(F)C(F)(F)C(F)(F)C(F)(F)F`, the outcome is reported as “inactive”. With `C=CC(=O)OCC(F)(F)C(F)(F)C(F)(F)C(F)(F)C(F)(F)C(F)(F)C(F)(F)C(F)F` the outcome was “inactive”. With `CCN(CCO)S(=O)(=O)C(F)(F)C(F)(F)C(F)(F)C(F)(F)C(F)(F)C(F)(F)C(F)(F)C(F)(F)F` the outcome was “inactive”. With `CO[Si](C)(CCC(F)(F)C(F)(F)C(F)(F)C(F)(F)C(F)(F)C(F)(F)F)OC` the outcome was “inactive”. In the case of `O=S(=O)(OCC(F)(F)F)C(F)(F)C(F)(F)C(F)(F)C(F)(F)F`, the outcome is reported as “inactive”. For `O=S(=O)(O)CCC(F)(F)C(F)(F)C(F)(F)C(F)(F)F`, the outcome was “inactive”. In the case of `NC(=O)C(F)(F)C(F)(F)C(F)(F)C(F)F`, the outcome is reported as “inactive”. With `NC(=O)C(F)(F)C(F)(F)C(F)(F)C(F)(F)C(N)=O` the outcome was “inactive”. With `OCCCCC(F)(F)C(F)(F)C(F)(F)C(F)(F)F` the outcome was “inactive”. For `OCC(F)(F)C(F)(F)C(F)(F)CO`, the outcome was “inactive”. For `OCC(F)(F)C(F)(F)C(F)(F)C(F)(F)C(F)(F)C(F)(F)C(F)(F)C(F)(F)CO`, the outcome was “inactive”. With `CNS(=O)(=O)C(F)(F)C(F)(F)C(F)(F)C(F)(F)C(F)(F)C(F)(F)C(F)(F)C(F)(F)F` the outcome was “inactive”. For `O=C(O)CCC(F)(F)C(F)(F)C(F)(F)F`, the outcome was “inactive”. For `FC(F)(F)C(F)(F)C(F)(F)C(F)(F)C(F)(F)C(F)(F)C(F)(F)CCI`, the outcome was “inactive”. In the case of `O=C(O)C(F)(F)C(F)(F)C(F)(F)OC(F)(C(F)(F)F)C(F)(F)F`, the outcome is reported as “inactive”. In the case of `O=S(=O)(O)CCC(F)(F)C(F)(F)C(F)(F)C(F)(F)C(F)(F)C(F)(F)C(F)(F)C(F)(F)F`, the outcome is reported as “inactive”. With `COC(F)(C(F)F)C(F)(F)F` (configuration not stated) the outcome was “inactive”. For `FC(F)(F)C(F)(F)C(F)(F)C(F)(F)C(F)(F)C(F)(F)CC[Si](Cl)(Cl)Cl`, the outcome was “inactive”. For `OC(O)C(F)(F)C(F)(F)F`, the outcome was “inactive”. For `CCOC(=O)CC(=O)C(F)(F)C(F)(F)F`, the outcome was “inactive”. For `OCC(O)CC(F)(F)C(F)(F)C(F)(F)C(F)(F)F` (configuration not stated), the outcome was “inactive”. In the case of `OCCCC(F)(F)C(F)(F)C(F)(F)C(F)(F)C(F)(F)C(F)(F)C(F)(F)C(F)(F)F`, the outcome is reported as “inactive”. With `OCC(O)CC(F)(F)C(F)(F)C(F)(F)C(F)(F)C(F)(F)C(F)(F)C(F)(F)C(F)(F)F` (configuration not stated) the outcome was “inactive”.

Reference: PubChem BioAssay (EPA / NIEHS)
